PubChem BioAssay (NCI)
Compounds without any hit were thinned out: in the full panel of roughly 83,000, 20% have a hit.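 Single-concentration screen, 48 h exposure, 96-well plates. Endpoint: percent growth. Below 10 = active.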 Values without a mark were called inactive. Calls of active or inactive are those of the source.

Experiments:
Test in all cases: NCI-60 one-dose screen, 48 h (100 = growth as untreated, 0 = no growth, -100 = all killed)
Settings in all cases: 10 µM unless noted
[1] = tested on: SK-MEL-2 melanoma
[2] = tested on: EKVX NSCLC
[3] = tested on: SN12C renal
[4] = tested on: UO-31 renal
[5] = tested on: TK-10 renal
[6] = tested on: ACHN renal
[7] = tested on: CAKI-1 renal
[8] = tested on: A498 renal
[9] = tested on: CCRF-CEM leukemia
[10] = tested on: MOLT-4 leukemia
[11] = tested on: SR leukemia
[12] = tested on: RPMI-8226 leukemia
[13] = tested on: OVCAR-5 ovarian
[14] = tested on: OVCAR-4 ovarian
[15] = tested on: SK-OV-3 ovarian
[16] = tested on: IGROV1 ovarian
[17] = tested on: OVCAR-3 ovarian
[18] = tested on: HS 578T breast
[19] = tested on: NCI/ADR-RES ovarian

SMILES	growth [1]	growth [2]	growth [3]	growth [4]	growth [5]	growth [6]	growth [7]	growth [8]	growth [9]	growth [10]	growth [11]	growth [12]	growth [13]	growth [14]	growth [15]	growth [16]	growth [17]	growth [18]	growth [19]
O=C(O)CCC(=O)Nc1nnc(-c2ccccc2)s1	106%	95.3%	104%	106%	111%	109%	97.8%	98.9%	106%	111%	95.6%	99.4%	107%	109%	95.6%	112%	101%	111%	107%
COc1ccc(-c2nc3sc(-c4ccc(Cl)cc4)cn3n2)cc1	106%	47.5%	5.26% (active)	-7.46% (active)	-30.8% (active)	-74% (active)	-3.32% (active)	-25.3% (active)	69.5%	82.6%	51.1%	44.9%	52%	-63.3% (active)	49.5%	7.07% (active)	24.7%	27%	45.6%
COc1cccc(Cc2nn3cc(-c4ccccc4)nc3s2)c1	95.2%	94.1%	96.3%	74.6%	95.1%	96%	90.8%	99.5%	30.2%	30.1%	16.3%	33.7%	114%	98.4%	103%	86.4%	85.5%	106%	101%
CC1(C)C2CC1C1(/C=N\Nc3ccccc3)C(C2)C(C#N)(C#N)C1(C#N)C#N (centres undefined)	92.7%	89%	90%	66.6%	133%	75.9%	70.1%	97.1%	83.7%	95.7%	92.4%	90.1%	103%	82.5%	97.4%	64.8%	84.7%	93.9%	87.8%
c1ccc(-c2nc3sc(-c4ccccc4)cn3n2)cc1	94.7%	78.6%	79.5%	46.9%	127%	85.5%	90.8%	86%	86.8%	88.6%	90.4%	85.5%	122%	76.1%	94.2%	56.2%	83.5%	90.1%	85.6%
O=C1CN(CCN2CC(=O)N(Cc3ccccc3)C(=O)C2)CC(=O)N1Cc1ccccc1	106%	99.2%	98.6%	76.3%	111%	106%	92.8%	89.7%	94.3%	92.3%	108%	99.5%	109%	106%	113%	109%	109%	96.7%	103%
CCCCCCNC(=O)Oc1ccc(/C(=C(\C)c2ccc(Cl)cc2)c2ccc(OCCCN(C)C)cc2)cc1	92.1%	83%	90%	55.4%	75.8%	94.3%	96.2%	85.7%	70.7%	37.3%	-13% (active)	79%	75.1%	76%	94.4%	67%	87.8%	74.5%	83.2%
Cc1ccc(C(=O)N/N=C/c2cccc([N+](=O)[O-])c2)cn1	111%	104%	105%	76.6%	118%	107%	87.1%	84.9%	96.7%	92.1%	108%	93%	108%	111%	102%	108%	118%	93.1%	104%
O=C1CCC(C(=O)NCCNCCNC(=O)C2CCC(=O)N2)N1 (centres undefined)	99.8%	100%	96.9%	96.5%	100%	112%	98.8%	89.9%	88.7%	97.2%	103%	95.8%	112%	109%	98%	110%	106%	94.1%	105%
O=C(Nc1ccc(OS(=O)(=O)c2ccc(F)cc2)cc1)c1ccc(Cl)cc1	90.6%	101%	95.7%	92.5%	95.6%	103%	105%	82.9%	98.7%	89.1%	91.4%	94.2%	102%	106%	105%	95.7%	102%	104%	93.1%
c1ccc(Cc2nn3cc(-c4ccccc4)nc3s2)cc1	97%	95.9%	103%	95.4%	89.5%	106%	98.7%	96.5%	102%	93.9%	82.1%	98.3%	109%	106%	112%	106%	105%	115%	102%
c1ccc2cc(C[n+]3ccn(CCCCCCn4cc[n+](Cc5ccc6ccccc6c5)c4)c3)ccc2c1	36%	37.3%	34.9%	97.2%	83.1%	72.5%	95.4%	10%	84.2%	74.9%	69%	65.5%	60.4%	40.8%	55.6%	58.1%	62.4%	68.5%	100%
Nc1ccccc1-c1cc2c(c3c1[nH]c1ccccc13)CCCCC2	92.5%	89.9%	99.7%	96.7%	101%	107%	114%	119%	93.1%	90.8%	94.2%	99.3%	108%	105%	115%	97%	102%	95.2%	94.8%
COc1ccc(C(Cc2ccccc2)NCCN2CCOCC2)cc1 (centres undefined)	95.9%	104%	99.6%	84.5%	95.4%	106%	98.8%	101%	113%	93.8%	96.4%	109%	94.7%	98.7%	102%	91.8%	100%	107%	98.7%
O=c1n(Cc2ccc3ccccc3c2)ccn1Cc1ccc2ccccc2c1	83%	96.6%	91.2%	86.5%	82.7%	74.3%	90%	105%	117%	91.8%	97%	104%	82.1%	69.3%	90.5%	91.6%	100%	86.9%	86.8%
COc1cc(/C=N/NC(=O)c2ccc(C)nc2)cc(OC)c1OC	79.3%	90.4%	102%	65.6%	81.3%	91.2%	79.8%	93.2%	87%	57.8%	103%	121%	103%	96.4%	112%	107%	119%	88.6%	102%
